Source: PubChem BioAssay
Hits are enriched below; roughly 6.9% of the tested compounds scored in any of these assays.
HCV NS3h FP: blocks HCV NS3 helicase binding to DNA; NS3h Cy5-dT15 DNA binding, fluorescence polarization; inhibition, % at 100 µM; hit rate 1.6% among 16,000; AID 687043;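 active = inhibition above the average over every tested compound plus 3 SD, cut at about 40% in these data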
Cy5 interf NS3h: counter-screen for HCV NS3 helicase inhibitors: fluorescence interference. Cy5-dT15 DNA with NS3h; actives lie on both sides; signal over control mean, under 1 quenches. fluorescence interference ratio at 100 µM. hit rate 6% among 16,000. AID 720488;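 active = compound fluorescence over control fluorescence at most 0.8, a quencher, or at least a set upper limit, an enhancer; inactive = ratio between 0.8 and the set upper limit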
* hit, by the source's call.

SMILES | HCV NS3h FP | Cy5 interf NS3h
Cc1ccccc1-c1cc2nc(C)c(Cl)c(=O)n2[nH]1 | -0.9 | 1.03
COc1cc([N+](=O)[O-])cc2c1N=C(c1ccc(Br)cc1)NO2 | 2.2 | 0.974
O=C(Nc1ccc(O)cc1)c1ccc2c(c1)C(=O)N(c1ccc([N+](=O)[O-])cc1)C2=O | 0.0 | 0.65*
Cc1cc2nn(-c3ccccc3)nc2cc1NC(=O)c1ccc(Br)cc1 | 10.7 | 1.07
COc1ccc(NC(=O)CSc2ccncc2)c([N+](=O)[O-])c1 | -0.6 | 0.64*
O=C(Cn1cnc([N+](=O)[O-])n1)Nc1ccc(F)cc1F | 5.9 | 0.763*
CCc1ccccc1NC(=O)CC1S/C(=N/N=C(C)\C=C\c2ccc(OC)cc2)NC1=O (stereo not drawn) | -28.6 | 1.21*
O=[N+]([O-])c1cccc(C2=Nc3ccc([N+](=O)[O-])cc3ON2)c1 | 2.2 | 0.743*
Cc1ccc(-c2ccc(/C=C3/SC(=S)NC3=O)o2)cc1Cl | 6.1 | 0.768*
CCCCOc1ccc(NC(=O)CSc2nnc(-c3cccc(F)c3)n2-c2ccccc2)cc1 | 1.8 | 1.13
COc1ccccc1C1CC(c2ccc(C)cc2)=NN1C(=O)CCC(=O)O (stereo not drawn) | 2.1 | 1.01
O=C1NC(=S)N/C1=C\c1ccccc1OCc1ccc([N+](=O)[O-])cc1 | -5.3 | 0.67*
C#CC(C)(C)NC(=O)CN(c1ccc(C)cc1)S(=O)(=O)c1ccc(F)cc1 | 5.6 | 0.967
c1ccc(CCNc2ccnc3cc4ccccc4cc23)cc1 | 2.2 | 0.957
Cc1ccc(N2C(=O)CC(NCc3cccc(C(F)(F)F)c3)C2=O)cc1 (stereo not drawn) | 17.6 | 1.23*
CCCCOc1ccc(C/C(N)=N\n2cnnc2)cc1 | 4.8 | 1.02
CC(NC(c1ccccc1)(c1ccccc1)c1ccccc1)C(=O)O (stereo not drawn) | -1.5 | 0.615*
O=C(COc1ccc(Cl)cc1)Nc1ccc(I)cc1Cl | -1.3 | 1.23*
COC(=O)CN(c1ccccc1)S(=O)(=O)c1ccccc1[N+](=O)[O-] | 9.4 | 0.922
CC(C)COc1ccc(C(=O)Nc2cccc3ccccc23)cc1 | 22.7 | 1.09
COc1ccc(C(=O)/C=C/Nc2ccc(Cl)c([N+](=O)[O-])c2)cc1 | 11.7 | 1.03
COc1ccccc1C1NC(=O)NC(C)=C1C(=O)Nc1ccccc1Cl (stereo not drawn) | -2.8 | 1
COc1ccc(-n2c(Cc3ccccc3)n[nH]c2=S)c(OC)c1 | 0.3 | 0.932
CCCC(=O)Nc1ccc(NC(=O)c2ccc(Cl)c(Cl)c2)cc1 | 9.1 | 1.07
Cc1ccc(N2C(=O)CC(N3CCN(Cc4ccccc4)CC3)C2=O)cc1 (stereo not drawn) | -1.0 | 1.03
SMILES | HCV NS3h FP | Cy5 interf NS3h
Cc1nc(=O)c(-c2ccccc2)c(C)n1-c1ccc(OCC(=O)O)cc1 | -3.7 | 1.09
O=C1S/C(=C\c2cccs2)C(=O)N1c1ccccc1 | 1.2 | 0.637*
COC(=O)c1cc(NS(=O)(=O)c2c(C)cc(C)cc2C)cc(C(=O)OC)c1 | 11.7 | 1.05
COC(=O)c1ccccc1NC(=O)c1ccccc1NC(=O)c1ccc(OC)cc1 | 8.8 | 1.03
Cc1ccc(S(=O)(=O)N=Nc2c(O)[nH]c3ccc(Br)cc23)cc1C | -5.9 | 0.984
COC(=O)c1cc(C(=O)Nc2nc3ccccc3s2)cc([N+](=O)[O-])c1 | -6.3 | 0.534*
Clc1ccc(CN2CCN(/N=C\c3ccc(Br)s3)CC2)cc1 | 3.1 | 1.06
O=C(CSc1nnc(CCCN2C(=O)c3cccc4cccc(c34)C2=O)n1-c1ccccc1)NCc1cccnc1 | 14.3 | 0.879
COc1ccc(C2=C/C(=C\c3ccc4c(c3)OCO4)C(=O)O2)cc1 | 2.5 | 0.943
CCOC(=O)c1c(-c2ccccc2)oc2ccc(O)c(CN3CCCC(C)C3)c12 (stereo not drawn) | 11.4 | 0.937
CC(C)N=C1NS(=O)(=O)c2cc([N+](=O)[O-])ccc21 | -3.5 | 0.997
COc1cccc(NC(=O)c2cc(-c3ccccc3)nc3ccccc23)c1 | -0.7 | 1.01
O=C(CSc1nc2ccccc2c(=O)n1-c1ccccc1)Nc1ccc([N+](=O)[O-])cc1 | -6.2 | 0.874
CCN1C(=O)/C(=C\c2cccc(C)c2)SC1=S | -2.3 | 0.94
COCCNC(=O)c1ccc([N+](=O)[O-])cc1 | 4.0 | 0.721*
Nn1c(Nc2ccccc2)nc2ccccc21 | -0.7 | 1.02
COC(=O)c1cccc(N2C(=O)c3ccc(Oc4ccc(NC(C)=O)cc4)cc3C2=O)c1 | -25.3 | 1.27*
CCOc1ccc(N/C=C\C(=O)c2ccc3c(c2)OCO3)c([N+](=O)[O-])c1 | 29.3 | 1.03
COc1cc(/C=N/n2nnnc2N)ccc1OCc1ccc(F)cc1 | 10.5 | 0.767*
O=C1C2C3C=CC(C3)C2C(=O)N1/N=C\c1ccc2c(c1)OCO2 (stereo not drawn) | 2.3 | 0.942
C=CCc1cccc2cc(C(=O)NCCc3ccccc3)c(=O)oc12 | 18.2 | 0.908
Cc1ccccc1NC(=O)c1ccc(OCC(C)C)cc1 | 12.4 | 0.757*
O=C(Nc1cc(-c2ccc(F)cc2)[nH]n1)c1ccc(Br)cc1 | 13.4 | 1.08
COc1ccc(CC(=O)Nc2ccc(Br)cc2C(=O)O)cc1 | 1.2 | 1.02
COCCN=C1NS(=O)(=O)c2ccccc21 | 1.3 | 1.01
SMILES | HCV NS3h FP | Cy5 interf NS3h
CCC(CO)Nc1cc(Cl)ccc1[N+](=O)[O-] (stereo not drawn) | 14.1 | 0.69*
C=CCc1cccc(/C=N\N=C2c3ccccc3Cc3ccccc32)c1O | 7.6 | 0.917
Cc1cccc(OCC(=O)Nc2ccc3c(c2)OCO3)c1C | 12.6 | 0.948
CCOC(=O)c1[nH]cnc1C(=O)N1CCCCC1 | 1.8 | 1.04
N#Cc1ccc2c(c1)nc1c3cccc4cccc(c(=O)n21)c43 | -4.3 | 0.65*
O=C(CSCC(=O)Nc1ccc([N+](=O)[O-])cc1)Nc1ccccc1 | 5.9 | 0.623*
CC(NC(=O)c1cccc2ccccc12)C(=O)O (stereo not drawn) | 2.6 | 1.03
CC1C(c2ccccc2)NC(c2ccccc2)C(C)C1(O)c1ccccc1 (stereo not drawn) | 4.2 | 0.684*
COc1ccc(C(=O)NC(N2CCOCC2)C(Cl)(Cl)Cl)cc1OC (stereo not drawn) | 4.1 | 0.935
COC(=O)C(=Cc1cc(Br)c(OCc2ccc([N+](=O)[O-])cc2)c(OC)c1)C(=O)OC | 5.9 | 0.75*
CS(=O)(=O)N(CC(=O)O)c1ccc(Cl)cc1 | 3.6 | 1.1
Cc1ccc(C(=O)N/C(=C\c2ccco2)C(=O)Nc2ccccc2C)cc1 | 7.9 | 1.01
CC(Oc1ccccc1)C(=O)Nc1cccc(NC(=O)C(C)Oc2ccccc2)n1 (stereo not drawn) | 14.1 | 0.923
O=C1NC(=O)N(c2ccccc2F)C(=O)/C1=C/c1ccc(O)c(Cl)c1 | 29.7 | 0.982
CC(=O)Nc1sc2c(c1C(=O)Nc1ccccc1C)CCC2 | -4.2 | 0.935
Cc1cc(OCC(O)CN2CCN(C)CC2)cc(C)c1Cl (stereo not drawn) | -8.0 | 0.913
COc1ccccc1NC(=O)CN(c1ccc(C)cc1)S(=O)(=O)c1ccc(SC)cc1 | 19.5 | 0.694*
O=C(Nc1ccc(S(=O)(=O)NC(=O)C2CCCCC2)cc1)c1cccc(Br)c1 | -1.5 | 0.587*
Cc1ccnc(NS(=O)(=O)c2ccc(N)cc2)c1 | 5.7 | 0.978
CCOC(=O)c1c(NC(=O)c2sc3cc(C)ccc3c2Cl)sc(C(N)=O)c1C | 6.8 | 0.793*
O=C(NC(c1ccccc1)c1ccccc1)C(=O)c1c[nH]c2ccccc12 | 15.2 | 0.655*
Cc1ccc(N2C(=O)CC(Cc3ccc(Cl)cc3)C2=O)cc1C (stereo not drawn) | 3.2 | 1.04
